The text below walks through data of PubChem BioAssay (Tox21).

Test [1] is described as follows: qHTS assay to identify small molecule agonists of the constitutive androstane receptor (CAR) signaling pathway - cell viability counter screen (AID 1224836). Further: nearly all actives have a fitted effect of over 45% in size. Put shortly: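 23 h treatment, 37 C, 5% CO2. Cell line: HepG2 stably expressing hCAR with a CYP2B6-2.2kb construct. Co-treatment: PK11195, 0.75 uM final. Read-out: CellTiter-Fluor fluorescence intensity.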
Test [2] in a line: qHTS assay to identify small molecule antagonists of the constitutive androstane receptor (CAR) signaling pathway - cell viability counter screen (AID 1224837). Further: nearly all actives have a fitted effect of over 45% in size. The essentials:
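Multiplexed cytotoxicity read-out for the CAR antagonist screen: double-stable HepG2-CYP2B6-hCAR cells co-treated with 50 nM CITCO (final) and compound over 15 concentrations, incubated 23 hr, then assessed by CellTiter-Fluor fluorescence.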

Test [3] addresses Nuclear receptor subfamily 1 group I member 3 (Homo sapiens) (UniProt Q14994). The experiment in a line: qHTS assay to identify small molecule antagonists of the constitutive androstane receptor (CAR) signaling pathway (AID 1224838). Further: nearly all actives have a fitted effect of over 40% in size. The essentials:
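Compounds were titrated across 15 concentrations onto HepG2 cells double-stably expressing hCAR and a CYP2B6-2.2kb reporter, together with 50 nM CITCO (final). After 24 h at 37 C, luciferase activity was measured by luminescence.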

Test [4] has the same target. Nature of the test: qHTS assay to identify small molecule agonists of the constitutive androstane receptor (CAR) signaling pathway (AID 1224839).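 Further: HepG2 cells stably carrying human CAR and a CYP2B6 luciferase reporter; nearly all actives have a fitted effect of over 15% in size.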 Put shortly:
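Compounds tested at 15 concentrations on HepG2 cells stably harbouring hCAR and CYP2B6-2.2kb reporter constructs, co-treated with PK11195 (0.75 uM final), 24 h at 37 C; luminescent reporter signal quantified.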
(In qHTS, concentration-response curves come from the screen itself.)

Test [5] is described as follows: qHTS assay to identify small molecule antagonists of the estrogen related receptor signaling pathway with the pleiotropic PPARgamma coactivator (PGC) from Tox21 10K library - cell viability counter screen (AID 1224840; active means well fitted cell-killing curve with a large enough effect in the repeat runs, not every such curve was filed as active; further: nearly all actives have a fitted effect of over 40% in size). Put shortly:
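Step one, plate 2,000 PGC/ERR cells per well; step two, incubate 6 h at 37 C/5% CO2; step three, pin-transfer compounds; step four, incubate 17.5 h; step five, add CellTiter-Fluor and read fluorescence after 30 min.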

The nature of test [6]: qHTS assay to identify small molecule antagonists of the estrogen related receptor signaling pathway with the pleiotropic PPARgamma coactivator (PGC) from Tox21 10K library (AID 1224841; call rule not given here; further: actives are mostly falling curves and most rising ones were filed inactive; nearly all actives have a fitted effect of over 50% in size). The essentials:
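Antagonism in this quantitative HTS is taken from loss of luciferase signal in PGC/ERR cells. Cells (2,000/well) are treated with compounds in DMSO after a 6 h settling period and read by One-Glo luminescence after 18 h.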

Test [7] in a line: qHTS assay to identify small molecule agonists of the estrogen related receptor signaling pathway with the pleiotropic PPARgamma coactivator (PGC) from Tox21 10K library (AID 1224842). Further: nearly all actives have a fitted effect of over 15% in size. The essentials:
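PGC/ERR reporter cells (NTP line) were seeded 2,000 per well, rested 6 h at 37 C/5% CO2, then pin-dosed with compounds in DMSO for 18 h at 37 C; luciferase read by One-Glo luminescence after 30 min at room temperature.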

The target in test [8] is Thyrotropin receptor (Homo sapiens) (UniProt P16473). The experiment in a line: qHTS assay to identify small molecule agonists of the thyroid stimulating hormone receptor (TSHR) signaling pathway (AID 1224843; calls by dose curve; further: nearly all actives have a fitted effect of over 45% in size). The essentials: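 TSHR-expressing HEK293 cells (800 per well) were exposed to compounds for 30 min at room temperature. cAMP was then detected by HTRF competition with cAMP-d2 and anti-cAMP cryptate, read after 1 h at room temperature. Fifteen concentrations, triplicate.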

The nature of test [9]: qHTS assay to identify small molecule agonists of H2AX - cell viability counter screen (AID 1224847; calls by dose curve; further: nearly all actives have a fitted effect of over 30% in size; further: potency means the concentration at half of the fitted maximal effect; on activity change, negative = cytotoxicity: top concentration of the series differs between compounds). The essentials:
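Compounds tested at 15 concentrations were incubated 3 hr at 37C with wild-type CHO-K1 cells; cellular ATP-based luminescence (CellTiter-Glo) indicated viability.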

Test [10] is described as follows: qHTS assay to identify small molecule antagonists of the estrogen related receptor (ERR) signaling pathway from Tox21 library (AID 1224848). Further: nearly all actives have a fitted effect of over 50% in size. Further: potency means the concentration at half of the fitted maximal effect. The essentials: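 Cells: ERR line, 2,000/well; 6 h preincubation 37 C/5% CO2. Cpd in DMSO via pin tool; 18 h, 37 C. ONE-Glo, 30 min RT, luminescence.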
The nature of test [11]: qHTS assay to identify small molecule agonists of the estrogen related receptor (ERR) signaling pathway from Tox21 library (AID 1224849; calls by dose curve; further: nearly all actives have a fitted effect of over 15% in size). Conditions: ERR reporter cell line, ONE-Glo luciferase, 18 h; at 92.4 µM (top of the series) unless noted. Put shortly: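 Agonist signal is luciferase luminescence from an ERR reporter cell line treated 18 h at 37 C with DMSO-dissolved compounds, read 30 min after ONE-Glo addition at room temperature.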

Test [12] is described as follows: qHTS RealTime-Glo MT Cell Viability Assay in HepG2 cells - 24 hour (AID 1224867). Further: nearly all actives have a fitted effect of over 50% in size. Put shortly: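 HepG2 suspension premixed with RealTime-Glo reagents is plated at 600 cells per well and left 5 h at 37 C/5% CO2. Compounds in DMSO then go in, and bioluminescence reflecting viable cell number is recorded over 40 h.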
Test [13] in a line: qHTS RealTime-Glo MT Cell Viability Assay in HEK293 cells - 32 hour (AID 1224868). Further: top concentration of the series differs between compounds; nearly all actives have a fitted effect of over 50% in size. The essentials: (§1)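 Reads taken at 0, 8, 16, 24, 32 and 40 h from the same wells. HEK293 cells (600/well) carried RealTime-Glo reagents from seeding, with compound added after a 5 h settle at 37 C.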
Test [14] can be described thus: A CellTox Green Cytotoxicity Assay to monitor cytotoxicity in HEK293 cells - 0 hour (AID 1224869). Further: nearly all actives have a fitted effect of over 50% in size. The essentials: (§2)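 Cytotoxicity was tracked continuously in HEK293 cells by a DNA-binding dye excluded from viable cells. Compounds were transferred in DMSO 5 h after seeding; fluorescence was recorded at intervals up to 40 h.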
A short description of test [15]: qHTS RealTime-Glo MT Cell Viability Assay in HepG2 cells - 40 hour (AID 1224870). Further: nearly all actives have a fitted effect of over 50% in size. The essentials:
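HepG2 cells mixed with RealTime-Glo MT reagents (NanoLuc plus cell-permeant prosubstrate) were seeded at 600 cells/well, incubated 5 h at 37 C/5% CO2, then pinned with compounds in DMSO; nonlytic luminescence tracked viability during 40 h treatment.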

The nature of test [16]: qHTS RealTime-Glo MT Cell Viability Assay in HEK293 cells - 16 hour (AID 1224872). Put shortly: as §1
Test [17] in a line: qHTS assay to identify small molecule agonists of the hypoxia (HIF-1) signaling pathway - cell viability counter screen (AID 1224844; calls by dose curve; further: nearly all actives have a fitted effect of over 50% in size; further: potency means the concentration at half of the fitted maximal effect). The essentials:
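Tox21 10K compounds were added to HRE-bla ME-180 cells (0.5% dialyzed FBS) and incubated 17 hrs at 37C; ATP-based CellTiter-Glo luminescence then reported cell viability in the same wells.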

Test [18] in a line: qHTS assay to identify small molecule agonists of H2AX (AID 1224845; active means well fitted activation curve with a large enough effect in the signal ratio in the repeat runs, not every such curve was filed as active; the % refers to the signal ratio; further: potency means the concentration at half of the fitted maximal effect). Put shortly:
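Wild-type CHO-K1 cells plated overnight, then exposed 3 hr at 37C to compounds at 15 concentrations (0.76% DMSO). Lysed, then HTRF anti-pH2AX(S139)-cryptate/anti-H2AX-d2 detection after 24 hr at room temperature; emissions 665 and 620 nm.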

Test [19] in a line: qHTS assay to identify small molecule agonists of the hypoxia (HIF-1) signaling pathway (AID 1224846; active means well fitted activation curve with a large enough effect in the signal ratio in the repeat runs, not every such curve was filed as active; the % refers to the signal ratio). The essentials:
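Steps: seed ME-180 HRE-bla cells (2,000/well, 0.5% dialyzed FBS); incubate 5 hrs at 37C; pin-transfer compounds or DMSO; incubate 17 hrs; add LiveBLAzer B/G substrate CCF4-AM; measure reporter activation by FRET.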

Test [20] is described as follows: A CellTox Green Cytotoxicity Assay to monitor cytotoxicity in HEK293 cells - 40 hour (AID 1224871). Further: nearly all actives have a fitted effect of over 45% in size. The essentials:
as §2

Several values for one entry are separate records, joined by “and”; a condition that tells them apart may be missing. Identical values can stand only once. Records with an inconclusive call do not appear. A structure can be active in one record and inactive in another. Activity calls are given as the source filed them. Unless noted, the call rests on the fitted dose curve; in most records, active means well fitted curve in the direction sought with a large enough effect in the repeat runs; inconclusive means weak or mixed curves; inactive means no such curve, though single readings can be large; an effect the other way counts as inactive or inconclusive.
On the % scale 0 is the no-effect control and ±100 the full control effect.

Thyrotropin receptor (Homo sapiens), sequence (P16473 whole entry, looked up): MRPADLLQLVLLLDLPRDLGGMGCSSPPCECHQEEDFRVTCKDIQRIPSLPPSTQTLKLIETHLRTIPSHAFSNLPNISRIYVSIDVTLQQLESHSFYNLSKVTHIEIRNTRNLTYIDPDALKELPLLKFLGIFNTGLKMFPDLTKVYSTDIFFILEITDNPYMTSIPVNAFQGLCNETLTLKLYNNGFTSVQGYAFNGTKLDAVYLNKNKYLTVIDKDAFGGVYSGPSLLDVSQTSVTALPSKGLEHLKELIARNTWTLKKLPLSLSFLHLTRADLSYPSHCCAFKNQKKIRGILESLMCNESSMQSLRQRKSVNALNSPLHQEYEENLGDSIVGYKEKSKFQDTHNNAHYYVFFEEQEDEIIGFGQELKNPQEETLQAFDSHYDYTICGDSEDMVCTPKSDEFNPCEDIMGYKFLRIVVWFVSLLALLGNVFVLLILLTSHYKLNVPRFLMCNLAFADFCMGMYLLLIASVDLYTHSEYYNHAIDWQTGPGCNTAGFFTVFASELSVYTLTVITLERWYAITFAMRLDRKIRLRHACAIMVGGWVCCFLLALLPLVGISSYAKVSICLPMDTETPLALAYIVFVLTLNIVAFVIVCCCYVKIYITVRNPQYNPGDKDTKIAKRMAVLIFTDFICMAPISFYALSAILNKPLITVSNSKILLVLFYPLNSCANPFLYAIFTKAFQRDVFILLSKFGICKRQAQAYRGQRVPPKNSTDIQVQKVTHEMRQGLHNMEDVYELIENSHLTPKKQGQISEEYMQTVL
Nuclear receptor subfamily 1 group I member 3 (Homo sapiens), sequence (Q14994 whole entry, looked up): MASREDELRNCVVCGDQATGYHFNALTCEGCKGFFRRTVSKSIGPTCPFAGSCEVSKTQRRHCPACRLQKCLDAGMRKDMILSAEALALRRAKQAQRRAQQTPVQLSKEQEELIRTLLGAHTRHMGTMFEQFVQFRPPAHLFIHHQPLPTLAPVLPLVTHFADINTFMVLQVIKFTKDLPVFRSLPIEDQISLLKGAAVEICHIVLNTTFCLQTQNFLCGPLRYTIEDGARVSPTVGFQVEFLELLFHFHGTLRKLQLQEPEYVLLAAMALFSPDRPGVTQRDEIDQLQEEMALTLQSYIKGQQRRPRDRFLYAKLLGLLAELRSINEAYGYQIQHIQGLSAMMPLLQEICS

For `C(=C/c1ccccc1)/c1ccccc1`, the Potency entry in test [1], in test [2], in test [3], in test [4], in test [5] and in [6] was “inactive” each time. In addition, the Potency entry in test [7], in test [8], in [9], in test [10], in test [12] and in test [13] was “inactive” each time. For the same molecule, the Potency entry in test [14], in [15] and in test [16] was “inactive” in each case. Also, the activity change, positive = activation in test [11] was 2.16% (inactive).

As for `CCOCOCC`, the Potency entry in [1], in test [2], in test [3], in test [4], in [5] and in test [6] was “inactive” throughout. Further, the Potency entry in [7], in test [8], in [17], in [18], in [9] and in test [10] was “inactive” each time. In addition, the Potency entry in [12], in test [13] and in test [16] was “inactive” each time. Moreover, the activity change, positive = activation in test [11] was 0.502% (inactive).

On to `C=CC/C=C/C/C=C/C/C=C/C`, for which the Potency result in test [1], in test [2], in [3], in test [4], in [5] and in test [6] was “inactive” throughout. Besides, the Potency result in test [7], in test [8], in test [17], in [18], in [9] and in [10] was “inactive” in each case. Also, the Potency result in test [12], in test [13], in test [14], in [15], in [20] and in [16] was “inactive” in each case. In addition, the call in [19] was inactive. In addition, in [11], the activity change, positive = activation was 3.56% (inactive).

Take `N[C@@H](CSSC[C@H](N)C(=O)O)C(=O)O`: the results for the viability change, negative = cytotoxic in test [1] and in [5] were 5.67% [at 0.349 µM] (inactive) and 6.11% [at 0.349 µM] (inactive), respectively. The activity change, negative = cytotoxicity in test [2] is -3.15% [at 0.349 µM] (inactive); in test [17], 25.3% [at 0.29 µM] (inactive); in test [9] it was -5.28% [at 0.582 µM] (inactive); in test [12], -0.491% [at 0.29 µM] (inactive); in test [16], 13.2% [at 0.29 µM] (inactive). Further, the activity, negative = inhibition in test [3] was -10.8% [at 0.349 µM] (inactive); in test [6] it was 16.2% [at 0.349 µM] (inactive); in [10] it was -3.98% [at 0.349 µM] (inactive). The figures for the activation in [4], in test [7] and in test [8] were -0.0368% [at 0.349 µM] (inactive), 4.81% [at 0.349 µM] (inactive) and 2.51% [at 0.349 µM] (inactive), respectively. Also, the activity change, positive = activation in test [11] is -3.33% [at 0.349 µM] (inactive). Moreover, the activity change, negative = cytotoxic was 5.6% [at 0.29 µM] (inactive) in test [13] and -2.12% [at 0.29 µM] (inactive) in test [15]. In test [14], the cytotoxicity is -2.52% [at 0.29 µM] (inactive). Also, the cytotoxicity increase in [20] was 3.14% [at 0.29 µM] (inactive).

Take `CC(C)(c1cc(Br)c(O)c(Br)c1)c1cc(Br)c(O)c(Br)c1`: the Potency entry in [1], in [2], in [3], in test [4], in test [5] and in test [6] was “inactive” throughout. Further, the Potency entry in [7], in test [8], in test [12], in test [13], in test [14] and in test [15] was “inactive” throughout. Also, the Potency result in test [20] and in test [16] was “inactive” throughout. Also, the Potency was 54.8 µM (active) and 48.9 µM (active) in [17]; 113 µM (active) in test [18]; 89.5 µM (active) in [9]; 54.3 µM (active) and inactive in test [10]. Besides, the activity change, positive = activation in [11] is -21.4% (inactive) and -40.7% (inactive) and -13.4% (inactive).

In the case of `CCOC(/C=C(\C)CCC=C(C)C)OCC`, the Potency result in [1], in [2], in test [3], in test [4], in test [5] and in test [6] was “inactive” each time. Besides, the Potency entry in test [7], in test [8], in [18], in test [9], in test [10] and in test [12] was “inactive” each time. Also, the Potency entry in test [14], in test [15], in [20] and in [16] was “inactive” throughout. The call in test [19] was inactive. Further, in test [11], the activity change, positive = activation was 4.73% (inactive).

With `Cc1cccc(N(C)C)c1`, the Potency result in test [1], in test [2], in test [3], in [4], in test [5] and in [6] was “inactive” in each case. For the same molecule, the Potency result in test [7], in test [8], in [17], in test [18], in test [9] and in test [10] was “inactive” in each case. Moreover, the Potency entry in test [12], in test [14], in [15], in test [20] and in test [16] was “inactive” in each case. Moreover, the molecule was called inactive in [19]. In test [11], the activity change, positive = activation is -0.051% (inactive).
